{
  "source": "PubChem BioAssay AID504834",
  "about": "(National Center for Advancing Translational Sciences (NCATS), 2011)",
  "note": "Where “and” joins values, the source holds several entries; their conditions need not be identical. Identical values can stand only once. About 22,000 (6.9%) of roughly 320,000 compounds were called active. Roughly 27% stayed inconclusive and do not appear here. The call rests on the fitted dose curve; in most records, active means well fitted inhibition curve with a large enough effect; inconclusive means small, poorly fitted or top-dose-only effect, or another doubt; inactive means no such curve, though single readings can be large or run the other way. Shown is part of a subset that was picked to be rich in actives. Some compounds were tested as several samples or in several runs, with calls that do not always agree. On the % scale 0 is the no-effect control and ±100 the full control effect; potency means the concentration at half of the fitted maximal effect.",
  "data": [
    {"test": "Primary qHTS for delayed death inhibitors of the malarial parasite plastid, 96 hour incubation", "details": "P. falciparum luciferase reporter growth; series mostly up to 28.7 µM; activity change, negative = inhibition: at the top concentration", "method_in_brief": "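Parasite growth measured via integrated firefly luciferase reporter in P. falciparum. Infected erythrocytes at 2% hematocrit, 0.05% parasitemia final were treated 96 hours at 37 C under 5% CO2, and luminescence was read.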", "values": [
      {"compound": "CCOc1ccc(N/C=C/C(=O)c2ccccc2)cc1", "activity change, negative = inhibition": "84.5% (inactive)"},
      {"compound": "CCCN1C(=O)C(Cc2nc3ccccc3c(=O)n2-c2ccccc2)c2cc(C)ccc21", "note": "(stereo unspecified)", "Potency": "6.57 µM (active)"},
      {"compound": "COc1ccccc1NC(=S)N1CCN(C(c2ccccc2)c2ccccc2)CC1", "activity change, negative = inhibition": "26.1% (inactive)"},
      {"compound": "CCOc1ccccc1-c1cc(C(=O)N/N=C(\\C)c2cccnc2)c2ccccc2n1", "activity change, negative = inhibition": "2.86% (inactive)"},
      {"compound": "COc1ccc(C)cc1Nc1nc(-c2c(C)[nH]c3ccccc23)cs1", "activity change, negative = inhibition": "0% (inactive)"},
      {"compound": "Cc1ccc(C)c(NC(=O)CN(C)C(=O)c2ccc3ncsc3c2)c1", "activity change, negative = inhibition": "0% (inactive)"},
      {"compound": "CC(=O)Nc1ccc(/C=C/C(=O)c2ccccc2)cc1", "activity change, negative = inhibition": "67.7% (inactive)"},
      {"compound": "CC(C)NC(=O)CCCn1c(=S)[nH]c2cc3c(cc2c1=O)OCO3", "activity change, negative = inhibition": "4.1% (inactive)"},
      {"compound": "CN(Cc1ccccc1)C(=O)c1cccc(C(=O)N(C)Cc2ccccc2)c1", "Potency": "13.1 µM (active)"},
      {"compound": "CC(=O)Nc1nc2ccccc2n1Cc1ccc(C)cc1", "activity change, negative = inhibition": "67.4% (inactive)"},
      {"compound": "CCOC(=O)N1CCN(S(=O)(=O)N2CCCC(C(=O)NCCCN3CCC(C)CC3)C2)CC1", "note": "(stereo unspecified)", "activity change, negative = inhibition": "23.7% (inactive)"},
      {"compound": "Cc1ccc(-c2noc(CCC(=O)Nc3ccccc3N3CCN(C)CC3)n2)cc1", "activity change, negative = inhibition": "-10.9% (inactive)"},
      {"compound": "Oc1ccc(N=Cc2c(O)ccc3ccccc23)cc1", "Potency": "6.57 µM (active)"},
      {"compound": "COc1ccc(C2N=C(N)N=C(N)N2c2ccccc2)cc1OC", "note": "(stereo unspecified)", "Potency": "2.62 µM (active)"},
      {"compound": "O=S(=O)(NC1CCN(S(=O)(=O)c2ccc3c(c2)OCCO3)CC1)c1c(F)cccc1F", "Potency": "11.7 µM (active)"},
      {"compound": "O=C(NCc1ccccc1Cl)C1CCN(S(=O)(=O)N2CCOCC2)CC1", "activity change, negative = inhibition": "4.74% (inactive)"},
      {"compound": "CC(C)CC(=O)Nc1nnc(S(=O)(=O)N(C)c2ccc(Cl)cc2)s1", "activity change, negative = inhibition": "0% (inactive)"},
      {"compound": "O=C(CCn1c(=S)[nH]c2cc3c(cc2c1=O)OCO3)NCc1ccc(Cl)cc1", "Potency": "11.7 µM (active)"},
      {"compound": "O=[N+]([O-])c1cc(S(=O)(=O)NCCc2ccccn2)ccc1Cl", "activity change, negative = inhibition": "-26.6% (inactive)"},
      {"compound": "COc1ccc(C2CC(c3cccs3)=NN2C(=O)CCC(=O)O)cc1OC", "note": "(stereo unspecified)", "Potency": "2.62 µM (active)"},
      {"compound": "CN=C(NC#N)NCCSCc1nc[nH]c1C", "Potency": "inactive and 13.5 µM (active)"},
      {"compound": "COc1ccc(S(=O)(=O)NCCOc2ccccc2)cc1F", "activity change, negative = inhibition": "14.1% (inactive)"},
      {"compound": "COc1ccc(S(=O)(=O)Nc2cc(C)on2)cc1NC(C)=O", "activity change, negative = inhibition": "8.11% (inactive)"},
      {"compound": "COc1ccc(-c2nn(-c3ccccc3)cc2/C=C2/SC(=S)N(CCCC(=O)O)C2=O)c(C)c1", "activity change, negative = inhibition": "0% (inactive)"},
      {"compound": "Cc1ccc(C(=O)N2CCC(n3nccc3NC(=O)Nc3cccc(F)c3)CC2)cn1", "activity change, negative = inhibition": "0% (inactive)"},
      {"compound": "C=CCSc1nnc(NC(=O)c2ccc(NC(C)=O)cc2)s1", "activity change, negative = inhibition": "14% (inactive)"},
      {"compound": "COc1cc(/C=C(\\C#N)c2nc3ccccc3[nH]2)ccc1O", "activity change, negative = inhibition": "2.89% (inactive)"},
      {"compound": "COc1ccc(C(=O)OCC(=O)Nc2cccc(C(C)=O)c2)cc1OC", "activity change, negative = inhibition": "-16.6% (inactive)"},
      {"compound": "Cc1cc(OC(=O)c2ccc(OC(C)C)cc2)c([N+](=O)[O-])c(=O)[nH]1", "activity change, negative = inhibition": "-13.8% (inactive)"},
      {"compound": "O=C(CSc1nnc(SCc2ccc(F)cc2)s1)Nc1ccc(C(=O)O)cc1", "activity change, negative = inhibition": "175% (inactive)"},
      {"compound": "CCC(=O)c1ccc(OC(=O)/C=C/c2cc(OC)c(OC)c(OC)c2)cc1", "activity change, negative = inhibition": "24.6% (inactive)"},
      {"compound": "Cc1nn(-c2ccccc2)c(C)c1NC(=O)CCl", "Potency": "3.7 µM (active)"},
      {"compound": "CCOC(=O)c1c(NC(=S)Nc2ccccc2)sc2c1CCN(C)C2", "activity change, negative = inhibition": "1.12% (inactive)"},
      {"compound": "Cc1ccc(C(=O)NNC(=O)C(C)Oc2ccc3ccccc3c2)o1", "note": "(stereo unspecified)", "activity change, negative = inhibition": "0.752% (inactive)"},
      {"compound": "O=C(c1cccc(-n2cccc2)c1)N1CCN(S(=O)(=O)c2ccc(F)cc2)CC1", "activity change, negative = inhibition": "-1.15% (inactive)"},
      {"compound": "CC(=O)N(C)c1ccc(NC(=O)C(F)(F)F)cc1", "activity change, negative = inhibition": "-17.5% (inactive)"},
      {"compound": "O=C(Cc1ccccc1Cl)N1CCOCC1", "activity change, negative = inhibition": "52% (inactive)"},
      {"compound": "COc1cccc(-n2c(=S)sc3c(=O)n(-c4ccccc4C)c(SCC(=O)O)nc32)c1", "activity change, negative = inhibition": "23.6% (inactive)"},
      {"compound": "Cc1ccc(N2CCN(c3ccc([N+](=O)[O-])cn3)CC2)c(C)c1", "activity change, negative = inhibition": "1.91% (inactive)"},
      {"compound": "O=C(NC1CCCC1)C(c1ccc(Cl)cc1)N(C(=O)c1csnn1)C1CC1", "note": "(stereo unspecified)", "activity change, negative = inhibition": "-3% (inactive)"},
      {"compound": "N#C/C(=C\\c1cccnc1)C(=O)Nc1ccc(SC(F)F)cc1", "activity change, negative = inhibition": "0.243% (inactive)"},
      {"compound": "CC(=O)Nc1ccc(C(=O)C(Cc2ccccc2)N(C)C)cc1", "note": "(stereo unspecified)", "activity change, negative = inhibition": "2.69% (inactive)"},
      {"compound": "Cc1cc(C)nc(N/N=C/c2ccncc2)n1", "activity change, negative = inhibition": "-3.32% (inactive)"},
      {"compound": "CCC(=O)Oc1cccc(C(=O)Nc2ccc(-c3nnc(-c4ccco4)o3)cc2)c1", "Potency": "10.4 µM (active)"},
      {"compound": "CCn1cc(CN2CCC(C(=O)Nc3cccc(-c4cccc(Cl)c4)c3)CC2)c(C)n1", "activity change, negative = inhibition": "11.7% (inactive)"},
      {"compound": "Cc1ccc(NC(=O)CSc2nnc(CNC(=O)c3ccccc3F)o2)cc1", "activity change, negative = inhibition": "4.83% (inactive)"},
      {"compound": "CC(O)c1nc2c(c(=O)n(C)c(=O)n2C)n1C", "note": "(stereo unspecified)", "activity change, negative = inhibition": "101% (inactive)"},
      {"compound": "Cc1ccc(NC(=O)CN2CCc3ccccc3C2)cc1", "activity change, negative = inhibition": "21.5% (inactive)"},
      {"compound": "CC(C)Cc1nc(Cl)c(C#N)c2c1CCC2", "activity change, negative = inhibition": "36.5% (inactive)"},
      {"compound": "CC(=O)Nc1ccc(NC(=O)CC2CCCC2)cc1", "activity change, negative = inhibition": "58.4% (inactive)"},
      {"compound": "O=C(NCCCn1ccnc1)c1cc(-c2ccccc2)on1", "activity change, negative = inhibition": "4.54% (inactive)"}
    ]}
  ]
}
